Autophagy mod: autophagy modulation, high-content screen. MEF GFP-LC3 puncta imaging; test concentration mostly 10 µM. 190,000 compounds, 0.98% hits. calls only at 10 µM (by protocol);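 active means percentage of spot-positive cells more than 3 SD above its plate mean, without a fluorescence outlier flag or 80% toxicity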;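 further: spot-positive cell cutoff set from DMSO-treated cells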
WT yeast gro inh: growth inhibition of WT yeast, mitochondrial fusion screen; mitochondrial fusion phenotypic screen, WT strain; inhibition, % at 10 µM; 190,000 compounds, 2.1% hits; AID 1362; in the data active means inhibition above about 58%; tested in S. cerevisiae
Insulin prom up: MIN6 insulin promoter up-regulation; 190,000 compounds, 0.3% hits; AID 1625; MIN6 insulin promoter-GFP reporter, high-content imaging; stronger effect = higher value; z-score at 5 µM;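 active means z-score above 3 at 5 µM with at least 500 cells counted in the well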
Lmaj promast: Leishmania major promastigote growth inhibition | Leishmania major promastigotes, resazurin fluorescence viability | inhibition, % at 10 µM | 200,000 compounds, 9% hits | AID 1063; in the data active means inhibition above about 50%;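 further: promastigotes grown with compound for 44 hours at 28 °C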
Insulin prom inh: TRM-6 insulin promoter activity inhibition; inhibition, % at 2 µM; AID 1273; TRM-6 cells (human fetal islet line), insulin promoter-eGFP reporter, imaging; reporter expression induced with tamoxifen; 130,000 compounds, 0.9% hits;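 active means inhibition above the mean plus 3 SD, with well images judged a real hit on visual review, cut at about 60% in these data, passing the limit was not always enough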
* hit, by the source's call; i = inactive; nt = not tested or not shown; + = active, no number. Compounds with a hit are over-represented: about 11% of the library has one in this group of screens.

SMILES	Autophagy mod	WT yeast gro inh	Insulin prom up	Lmaj promast	Insulin prom inh
O=C(Nc1ccc(Cl)c(Cl)c1)N1CC=CCC1	i	43	0.29	85*	-4
O=C(NCc1ccc2c(c1)OCO2)C(=O)NC1CCCCC1	i	16	0.28	-7	41
CSc1nnc(-c2ccc(C(F)(F)F)nc2C)o1	nt	nt	-0.1	nt	nt
Cc1sc2ncnc(SCC(=O)NC3CC3)c2c1C	i	13	0.56	4	100*
CN(Cc1ccon1)Cc1cn(C)nc1-c1cccc(Cl)c1	i	14	1.9	3	-23
COc1ccccc1NS(=O)(=O)c1cc(NC(=O)c2ccccc2F)ccc1N1CCOCC1	i	-5	-1.1	40	nt
NNC(=O)Cn1c(SCc2ccccc2)nc2ccccc21	i	24	nt	0	34
COc1ccc(Cn2nnnc2C(c2cc3ccc(OC)cc3[nH]c2=O)N2CCC(C)CC2)cc1 (stereo unspecified)	i	-4	nt	16	58
Cc1cc(C(=O)Nn2c(C)nc3ccccc3c2=O)ccc1[N+](=O)[O-]	i	12	0.35	-11	nt
Cc1ccc(NC(=S)NCc2ccc3c(c2)OCO3)cc1C	i	61*	0.32	-5	13
COc1ccccc1NC(=O)C1=C(C)NC(=O)NC1c1cccs1 (stereo unspecified)	i	-4	-0.29	2	nt
Cc1cc(C)c(NC(=O)c2ccccc2C(=O)c2ccccc2)c(C)c1	i	-16	-2.6	19	-65
CC1CCN(Cc2ccc(NC(=O)C3CCN(c4nnc(-n5cccc5)s4)CC3)cc2)CC1	+	12	-0.34	92*	-80
COc1cccc(OCC(O)CN2CCN(CCN3C(=O)c4cccc5cccc(c45)C3=O)CC2)c1 (stereo unspecified)	i	32	-0.07	100*	-20
COc1ccc(/C=N/NC(=O)CSc2ccccc2)cc1OC	i	19	-0.67	-6	64*
COc1cc(C(=O)O/N=C2\C=CC(=O)C(C)=C2)cc(OC)c1OC	i	-23	0.46	101*	-9
CCc1ccc(C(=O)COC(=O)CNC(=O)c2ccc(N3C(=O)c4ccccc4C3=O)cc2)cc1	i	14	0.02	-5	0
OCCNc1ncnc2c1sc1nc(N3CCOCC3)c3c(c12)CCC3	i	-4	0.05	17	9
Cc1c(C)n(C(=O)CN2CCC(C)CC2)c2ccccc12	i	-13	0.59	-2	-3
Cc1ccc(S(=O)(=O)NCc2ccco2)c(C)c1C	i	74*	0.27	-9	25
Cc1ccc2cc3cc(C(=O)NCCCN4CCCCCC4)oc3nc2c1	i	11	-0.13	97*	-100
COCc1nnc(NC(=O)c2ccc(S(=O)(=O)N3CCCCCC3)cc2)o1	i	24	0.23	-6	nt
COc1ccc(OC)c(NS(=O)(=O)c2ccc(NC(=O)c3ccc(NS(C)(=O)=O)cc3)cc2)c1	i	-1	-0.01	-3	-2
Cc1noc(C)c1S(=O)(=O)N1CCC(C(=O)N2CCN(C3CCCC3)CC2)CC1	i	-1	3*	30	nt
Cc1cccn2c(=O)c(C=NCc3ccco3)c(Nc3ccc(Cl)cc3)nc12	nt	12	nt	nt	nt
SMILES	Autophagy mod	WT yeast gro inh	Insulin prom up	Lmaj promast	Insulin prom inh
CC(=O)N1CCc2cc(S(=O)(=O)N3c4ccccc4CC3C)ccc21 (stereo unspecified)	+	-3	-0.36	14	-26
CCOC(=O)/C(=C/c1cn(C)c2ccccc12)NC(=O)c1ccccc1	nt	nt	0.65	nt	nt
COc1cc(CNC(=O)c2ccc(Cn3nc(C)c(Cl)c3C)o2)cc(OC)c1	i	0	-0.59	53*	-56
CC(CCC(=O)O)C1CC[C@@]2(C)C3C(=O)CC4C(C)(C)C(O)CC[C@]4(C)C3C(=O)C[C@]12C (stereo partly specified)	nt	nt	-0.19	nt	nt
Nc1cc(=O)[nH]c(SCc2ccc(Cl)cc2)n1	i	-1	0.38	69*	19
CCc1ccc(/C=C2/C(=O)N(c3ccccc3)C(=S)N2CC(=O)OC)s1	+	29	-0.52	8	nt
COc1ccc(S(=O)(=O)Nc2cc3c4c(oc3c3ccccc23)CC(C)(C)CC4=O)cc1	i	37	-0.36	100*	-87
Fc1cccc(Cl)c1CSc1nnc(COc2cccc3cccnc23)o1	i	5	-0.46	6	-16
CCOC(=O)c1cc(-c2cccs2)nc2c1c(C)nn2-c1ccccn1	i	69*	-2	38	29
Nc1ccc(S(=O)(=O)N2CCCC2C(=O)O)cc1 (stereo unspecified)	nt	nt	-0.15	nt	nt
O=C(CCl)Nc1ccc(N2CCCCCC2)cc1	i	-3	0.75	99*	nt
Cc1cc(Cl)c(OCCN2C(=O)NC(C)(C)C2=O)c(Br)c1	i	-3	1.5	63*	i
CCCC(O)(CCC)C(=O)NN(C(=O)CCl)c1ccccc1	i	-8	0.35	52*	20
COc1ccc(/C=N/n2c(N)nc(-c3ccccc3)c2-c2ccccc2)cc1	i	21	-2.1	57*	5
COc1ccc(NC(=O)CCC(=O)N(Cc2ccc(OC)c(OC)c2)c2nccs2)c(OC)c1	i	4	0.28	-2	41
CCOC(=O)c1ccc2c(c1)nc(SCc1cn3ccsc3n1)n2CC	i	28	-2.2	99*	-76
CCc1cc2ccc(C)cc2nc1SCC(=O)N1CCN(C(=O)c2ccco2)CC1	i	0	-1.4	13	63
c1ccc(C2C/C(=N\N3CCOCC3)c3ccccc3O2)cc1 (stereo unspecified)	i	-8	-0.27	0	-44
CCN(CC)CCn1c(=S)[nH]c2ccc(Cl)cc2c1=O	i	2	4*	5	nt
CC(C(=O)NCc1ccco1)n1cc(C(=O)c2ccco2)c2ccccc21 (stereo unspecified)	i	-9	-0.47	46	-11
COc1ccc(N(C(=O)c2cnsn2)C(C(=O)NC2CCCCC2)c2ccncc2)cc1 (stereo unspecified)	i	-23	0.18	58*	-14
Cc1ccc(C)n1-c1cccc(NC(=O)c2ccccc2)c1	i	5	-0.01	76*	-8
O=C(c1ccc2c(c1)OCO2)C1CCCN(C2CCN(CCc3ccccc3)CC2)C1 (stereo unspecified)	i	2	-0.62	98*	-33
Cc1nc2c(C#N)cnn2c2c1CCN2CC1CCCO1 (stereo unspecified)	i	1	-0.1	3	nt
O=C(OCCN1CCOCC1)c1ccc(OCCN2CCOCC2)cc1	i	-1	0.68	-2	-2
SMILES	Autophagy mod	WT yeast gro inh	Insulin prom up	Lmaj promast	Insulin prom inh
Cc1nc2ccccc2c(=O)n1NC(=O)/C=C/c1ccccc1Cl	i	-7	-0.31	69*	0
FC(F)(F)c1ccc(Oc2ccc3ccccc3c2Br)nc1	i	81*	0.03	-4	nt
CC(C)(C)NC(=O)COc1ccc(CNCc2cccs2)cc1	i	2	-1.9	77*	nt
Cc1ccc(S(=O)(=O)NCc2ccc(C(=O)NCCN(Cc3ccccc3)C(C)C)cc2)cc1	i	-19	-0.11	67*	43
CS(=O)(=O)c1ccc2nc(NC(=O)c3ccc(S(=O)(=O)NCC4CCCO4)cc3)sc2c1 (stereo unspecified)	i	-10	0.44	-5	-14
COc1ccc(NC(=O)Nc2cccc(NC(C)=O)c2)c(OC)c1	i	9	-0.01	-3	nt
COC(=O)C1=C(C)NC(=O)CC1c1cccc(Cl)c1Cl (stereo unspecified)	i	11	nt	0	nt
